Consider 19 molecules from PubChem BioAssay (NCATS).

Inconclusive results are not listed. Calls of active or inactive are those of the source. Calls follow the shape of the full dose curve.

In the assay the target is Estrogen receptor (Homo sapiens) (UniProt P03372). As to the kind of experiment: qHTS assay for small molecule agonists of estrogen receptor alpha signaling (AID 588514). Also: nearly all actives have a fitted effect of over 70% in size. The conditions noted are these: ER-alpha-UAS-bla HEK293, beta-lactamase ratio, 18 h, percent of full estradiol response, vehicle zero; series mostly up to 76.8 µM. In outline: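 Cells were plated at 5000/well, incubated 4 hrs at 37 C, dosed with compound titration series, incubated 18 hrs at 37 C, loaded with CCF4 dye for 2 hrs at RT, then fluorescence was read.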
Chain of Estrogen receptor (Homo sapiens) (P03372 whole entry, looked up): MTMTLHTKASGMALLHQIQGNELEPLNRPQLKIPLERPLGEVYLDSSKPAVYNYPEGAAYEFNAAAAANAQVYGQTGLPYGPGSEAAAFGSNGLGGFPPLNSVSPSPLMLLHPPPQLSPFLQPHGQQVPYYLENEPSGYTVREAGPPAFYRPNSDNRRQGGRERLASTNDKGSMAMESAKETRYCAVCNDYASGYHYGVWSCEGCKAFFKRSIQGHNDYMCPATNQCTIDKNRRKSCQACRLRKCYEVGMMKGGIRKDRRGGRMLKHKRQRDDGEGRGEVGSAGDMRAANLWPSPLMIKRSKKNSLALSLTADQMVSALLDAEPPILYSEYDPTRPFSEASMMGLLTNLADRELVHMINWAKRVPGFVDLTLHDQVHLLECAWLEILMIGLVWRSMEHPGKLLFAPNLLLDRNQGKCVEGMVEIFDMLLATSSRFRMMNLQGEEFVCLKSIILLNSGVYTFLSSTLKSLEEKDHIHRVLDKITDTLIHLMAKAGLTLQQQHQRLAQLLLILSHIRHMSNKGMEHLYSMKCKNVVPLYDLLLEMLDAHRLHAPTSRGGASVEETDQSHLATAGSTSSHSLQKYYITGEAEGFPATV
(Quantitative high-throughput screening tests each substance at several concentrations.)
Consider `c1ccc2occc2c1`, for which the result was inactive.
Next, `O=C(O)COc1nc(Cl)c(Cl)cc1Cl`: “inactive”; `O=S(=O)(c1ccc(Cl)cc1)c1ccc(Cl)cc1`: “inactive”; `c1cc2ccc3cccc4ccc(c1)c2c34`: “inactive”.
Next, `O=[N+]([O-])c1c(Cl)c(Cl)cc(Cl)c1Cl`: “inactive”; `COCCOCCO`: “inactive”; `CC(C)(O)C(=O)Nc1ccc([N+](=O)[O-])c(C(F)(F)F)c1`: “inactive”.
`OCCCBr`: the result was inactive.
Next, `Nc1ccc(Cl)cc1`: “inactive”.
With `CCCN(CCC)c1c([N+](=O)[O-])cc(S(N)(=O)=O)cc1[N+](=O)[O-]`, the outcome was inactive.
Regarding `CCCCC(CC)COC(=O)c1ccccc1C(=O)OCC(CC)CCCC` (centres undefined), the result was inactive.
Next, `COc1nn(CSP(=S)(OC)OC)c(=O)s1`: “inactive”; `CC(C)Oc1cccc(NC(=O)c2ccccc2C(F)(F)F)c1`: “inactive”.
Next, `CCOCCOC(C)=O`: “inactive”; `O=[N+]([O-])/N=C1\NCCN1Cc1ccc(Cl)nc1`: “inactive”; `C=CCC1=C(C)C(OC(=O)C2C(C=C(C)C)C2(C)C)CC1=O` (centres undefined): “inactive”.
Turning to `C=CC(=O)NCNC(=O)C=C`, the result was inactive.
Next, `O=C(Nc1ccccc1-c1ccc(Cl)cc1)c1cccnc1Cl`: “inactive”; `CCO/N=C(\CC)C1=C(O)CC(c2c(C)cc(C)cc2C)CC1=O` (centres undefined): “inactive”.
